Assay results reported in PubChem BioAssay AID372 (MTDP, 2006).
In all, about 100,000 compounds went through this assay and about 770 (0.77%) were called active. The list comes from a sample in which actives are over-represented; it also holds similar structures and randomly drawn compounds. Unmarked numbers belong to inactive results. No stated cut-off is given here; in the data, active means inhibition above about 50%; inactive means the rest.

These compounds were tested against Gag-Pol polyprotein (Human immunodeficiency virus type 1 group M subtype B (isolate HXB2)) (UniProt P04585) (assay: RNase H inhibition, HIV 1 Gag Pol polyprotein, FRET biochemical assay, screening (AID 372)). Details: HIV-1 RT RNase H, FRET RNA/DNA substrate fluorescence; at 10 µM; stronger effect = higher value.

| Structure (SMILES) | inhibition |
| --- | --- |
| O=C(NC(=S)Nc1cc(Cl)c(Cl)cc1Cl)c1ccc(Cl)cc1 | 54% (active) |
| O=C(COc1ccccc1Br)Nc1ccc(Cl)c(Cl)c1 | 20% |
| CCCC1=C(C(=O)OCC)C(c2ccc(Cl)cc2Cl)NC(=O)N1 (stereo unspecified) | 4% |
| CCOc1ccc(C(=O)Nc2ccc(-c3nc4ccc(C)cc4o3)cc2)cc1Cl | 59% (active) |
| COc1ccc2c(c1)-c1c(ssc1=S)C(C)(C)N2C(=O)/C=C/c1ccc(OC)c(OC)c1 | 27% |
| CCCc1cc2c(-c3ccccc3)cc(=O)oc2cc1OCc1ccc(C(=O)O)o1 | 59% (active) |
| COc1ccc2c(c1)c(=O)oc1cc(OCc3ccc(C(=O)O)cc3)ccc12 | 19% |
| COc1ccc(/C=C/C(=O)Nc2c(C(C)C)cccc2C(C)C)cc1Br | 7% |
| COc1cc(Br)cc2c1OC1(C=C2)c2ccccc2-c2ccccc2N1C (stereo unspecified) | 50% (active) |
| COc1ccc(C(=O)Nc2ccc(I)cc2Cl)cc1OC | 8% |
| O=C1NC(=O)N(c2ccc3c(c2)OCO3)C(=O)/C1=C/c1ccc(-c2cccc(Cl)c2)o1 | 53% (active) |
| NN1C(=O)c2ccc3c4c(ccc(c24)C1=O)CC3 | 0% |
| O=C(Nc1ccc(Cl)cc1)Nc1cc(Cl)cc(Cl)c1 | 6% |
| O=C(COc1cccc(Br)c1)N/N=C/c1ccc(Cl)cc1 | 7% |
| S=C(NCCC(c1ccccc1)c1ccccc1)Nc1ccc(Cl)cc1Cl | 12% |
| COc1ccc(-c2csc(/C(C#N)=C/c3ccc(O)c(O)c3)n2)cc1OC | 84% (active) |
| CCOC(=O)c1c(C)oc2c(F)c(F)c(F)c(F)c12 | 22% |
| COc1ccc(C2/C(=C(/O)c3ccccc3)C(=O)C(=O)N2c2ccc(C)cc2)cc1 (stereo unspecified) | 7% |
| O=C(NC(=S)Nc1ccc(-c2nc3cc(Cl)ccc3o2)cc1)c1ccc(F)cc1 | 8% |
| O=C(N/N=C\c1ccc(OC(=O)c2ccc(Br)cc2)cc1)c1ccc(Br)cc1 | 14% |
| COc1cc(C=O)ccc1OCCCOc1cc(C)c(Cl)cc1C | 21% |
| O=C1C(=O)N(c2cccnc2)C(c2ccc(F)cc2)/C1=C(\O)c1ccc(Cl)cc1 (stereo unspecified) | 2% |
| COc1cc(C(=O)O)c(-n2c(C)ccc2C)cc1OC | 13% |
| O=C(N/N=C/c1ccc(O)c(O)c1)c1ccc(Br)cc1 | 41% |
| Cc1ccc(/C=C/C(=O)Nc2ncc(Cc3cc(Cl)ccc3Cl)s2)cc1 | 24% |
| Cc1ccc(C)n1-c1ccc(C(=O)O)cc1O | 8% |
